The values that follow come from PubChem BioAssay AID1463 (National Center for Advancing Translational Sciences (NCATS), 2008).

Where “and” joins values, the source holds several entries; their conditions need not be identical. Identical values can stand only once. Screen size: about 280,000 compounds; about 2,600 (0.93%) were called active. Where a call stands in place of a potency, no number is given. Inconclusive results (about 8%) are left out. Calls come from the whole dose curve; as a rule, active = well fitted curve in the direction sought with a large enough effect; inconclusive = small, poorly fitted or top-dose-only effect; inactive = flat fitted curve, though single readings scatter. For the sample, actives were picked, then their nearest neighbours and some compounds at random.
Potency is the fitted concentration of half-maximal effect; tags give direction and shape of the fitted curve or compound fluorescence and quenching.

The test in a line: Counterscreen qHTS for Inhibitors of Tau Fibril Formation, Fluorescence Polarization. Note: nearly all actives have a fitted effect of over 55% in size. To be noted: tau K18 P301L (four-repeat tau fragment) Alexa594 fluorescence, heparin fibrillization; series mostly up to 57.7 µM. The text has this:
NIH Molecular Libraries Probe Production Network [MLPCN]
NIH Chemical Genomics Center [NCGC]
Assay Provider: Carlo Ballatore, University of Pennsylvania
The microtubule-associated protein tau is an abundant protein in the axons of neurons that stabilizes microtubules. With its ability to modulate microtubule dynamics, tau contributes directly or indirectly, to key structural and regulatory cellular functions. Particularly important is the influence tau exerts on axonal transport, which allows signaling molecules, trophic factors and other essential cellular constituents to travel along the axons. Under pathological conditions, tau becomes sequestered into insoluble aggregates called neurofibrillary tangles. This phenomenon is believed to have pathological consequences by promoting axonal transport deficits that ultimately lead to synaptic dysfunction and neuronal loss. To identify inhibitors of tau aggregation, a heparin-induced tau fibril formation assay was used that employed a recombinantly expressed fragment of tau, K18 (Q242-E372), bearing a P301L mutation (Gustke et al. 1994; Hong et al. 1998). […] Total fluorescence (555 nm excitation and 632 nm emission) was measured to identify fluorescent or absorbent compounds at this wavelength. Such compounds may be artifacts that interfere with the Alexa 594 Tau fluorescence polarization assay.
Gustke, N., B. Trinczek, et al. (1994). "Domains of tau protein and interactions with microtubules." Biochemistry 33(32): 9511-22.
Hong, M., V. Zhukareva, et al. (1998).
Li, W. and V. M. Lee (2006). "Characterization of two VQIXXK motifs for tau fibrillization in vitro." Biochemistry 45(51): 15692-701.
von Bergen, M., S. Barghorn, et al. (2001). "Mutations of tau protein in frontotemporal dementia promote aggregation of paired helical filaments by enhancing local beta-structure." J Biol Chem 276(51): 48165-74.
NCGC Assay Protocol Summary:
For screening, 2 uL/well human K18 P301L (15 uM unlabeled and 0.24 uM Alexa 594-labeled tau final concentrations) in reagent buffer (100 mM sodium acetate pH 7) was dispensed into black solid 1536-well plates (Grenier) using a solenoid-based dispenser. Following transfer of 23 nL compound or DMSO vehicle by a pin tool, 2 uL/well heparin (20 uM final concentration) in reagent buffer was added and the plate centrifuged 15 s at 1000 RPM. Plates were incubated 6 hr at 37 C and then 1 uL/well ThT (30 uM final concentration) was added. After a 1 hr ambient incubation, the plates were read by an Envision (Perkin Elmer) to monitor Alexa 594 FP (555 nm excitation and 632 nm emission).
Keywords: NIH Roadmap, MLPCN, MLI, MLSMR, NCGC, qHTS, tau, tauopathies, Alzheimer's disease, fibril, neurodegeneration, aggregation
For `COc1ccc(NS(=O)(=O)c2cc(NC(=O)CC(=O)c3ccc([N+](=O)[O-])cc3)ccc2C)cc1`, the Potency was 7.94 µM [quencher] (active).

On to `O=C(N/N=C/c1ccc([N+](=O)[O-])o1)c1cccc(S(=O)(=O)N2CCOCC2)c1`, for which the Potency result is “inactive”.

For `O=C1Cc2cc(S(=O)(=O)Nc3ccc(OC(F)(F)F)cc3)cc3c2N1CCC3`, the Potency result was “inactive”.

Turning to `CC(=O)COc1ccc2c(-c3ccccc3)cc(=O)oc2c1`, the Potency entry is “inactive”.

Consider `CCc1ccc(S(=O)(=O)Nc2cc3c(C(=O)OCc4ccccc4)c(C)oc3c3ccccc23)cc1`, for which the Potency result was “inactive”.

Take `O=C(Cn1c(=O)n(-c2ccc(F)cc2)c(=O)c2sccc21)Nc1cccc(C(F)(F)F)c1`: the Potency result was “inactive”.

`O=C(Nc1cc(Cl)cc(Cl)c1)c1ccc2c(c1)N(Cc1cccc(Cl)c1)C(=O)c1ccccc1S2=O` (stereo not given): the Potency result is “inactive”.

`Cc1oc(-c2ccccc2)nc1Cn1c(SCc2cccc(C(F)(F)F)c2)nc2cccnc21`: the Potency result is “inactive”.

On to `COC(=O)c1[nH]c2ccccc2c1NS(=O)(=O)c1ccc(OC)cc1OC`, for which the Potency entry was “inactive”.

Take `Fc1ccc(C(Nc2ccc(Cl)c(C(F)(F)F)c2)c2nnc(-c3ccccc3)o2)cc1` (stereo not given): the Potency result was “inactive”.

Turning to `O=C(COc1ccccc1)NCc1ccc2c(c1)CCN2C(=O)c1ccc(F)cc1`, the Potency entry is “inactive”.

Take `CCc1ccc(CN(Cc2ccco2)C(=O)COc2ccc(Cl)c(C)c2)cc1`: the Potency result is “inactive”.

`O=C(CCN1C(=O)c2ccccc2C1=O)Nc1ccncc1`: the Potency result was “inactive”.

Consider `COc1ccccc1Nc1ncnc2c1oc1ccccc12`, for which the Potency result was “inactive”.

Turning to `Cc1ccc2nc(-c3cccnc3)c(NC3CCCC3)n2c1`, the Potency result is “inactive”.

For the molecule `Cc1ccc(C(=O)NCCSc2c(C)[nH]c3ccccc23)cc1C`, the Potency was 12.6 µM [quencher] (active).

Regarding `Oc1cc2c(cc1O)CN(C(=S)NCCc1ccc(Cl)cc1)CCC2`, the Potency is 10 µM [quencher] (active).

Regarding `CC(CCCc1ccccc1)NC(=O)c1nn(-c2ccc(Cl)cc2)nc1CO` (stereo not given), the Potency entry is “inactive”.

For `CCOC(=O)/C(=N\Nc1ccccc1[N+](=O)[O-])c1csc(Nc2ccccc2)n1`, the Potency is 7.08 µM [quencher] (active).

Turning to `COc1cccc(C(=O)Nc2ccc3nc4n(c(=O)c3c2)CCCCC4)c1`, the Potency entry is “inactive”.

As to `CC1=C(C(=O)OCC(C)C)C(c2ccc(OCc3ccccc3)cc2)N2C(=O)CCSC2=N1` (stereo not given), the Potency result was “inactive”.

Take `COc1ccc(OC)c(CNC(=O)CN2C(=O)CCn3nc(-c4cn(C)c5ccccc45)cc32)c1`: the Potency entry was “inactive”.

Consider `CCNc1nc(NCC)nc(N/N=C/c2ccc(O)c(OC)c2)n1`, for which the Potency result was “inactive”.

With `O=C(CN1CCN(CC(=O)Nc2ccc3c(c2)OCO3)CC1)Nc1ccc(F)cc1`, the Potency result was “inactive”.

Regarding `COc1ccc(OC)c(NC(=O)C2CCCN(S(=O)(=O)c3ccc4c(c3)CCCC(=O)N4)C2)c1` (stereo not given), the Potency entry is “inactive”.

`COc1ccc(NC(=O)c2sc(N)nc2-c2ccccc2)cc1`: the Potency entry was “inactive”.

Turning to `O=C(Nc1nc(-c2ccc(-c3ccccc3)cc2)cs1)c1cnccn1`, the Potency entry is “inactive”.

For `COc1ccc(NC(=O)c2ccc3nc(C(C)C)oc3c2)cc1OC`, the Potency entry is “inactive”.

Take `COc1cccc(NC(=O)Nc2ccc3c(c2)N(C)C(=O)c2ccccc2S3)c1`: the Potency result is “inactive”.

In the case of `COc1ccc(N2CCN(c3ccc([N+](=O)[O-])cc3Cl)CC2)cc1`, the Potency result is “inactive”.

Turning to `COc1cccc(Nc2nnc(SCC(=O)N3CC(C)OC(C)C3)s2)c1` (stereo not given), the Potency result was “inactive”.

`COc1ccccc1NC(=O)CSC1=Nc2ccccc2C2=NC(CC(=O)NCc3cccs3)C(=O)N12` (stereo not given): the Potency entry was “inactive”.

On to `O=C(CCN1c2ccccc2Sc2ccccc21)Nc1ccccc1`, for which the Potency is 11.2 µM [quencher] (active).

As to `CCOC(=O)C1CCN(C(=O)Nc2cccc(OC)c2)CC1`, the Potency entry was “inactive”.

For the molecule `Cc1ccc(/C=C(\C#N)C(=O)Nc2cc(C)ccc2C)cc1`, the Potency result is “inactive”.

`CC(NC(=O)COC(=O)c1ccc2c(c1)OCO2)c1ccccc1` (stereo not given): the Potency entry was “inactive”.

Consider `COc1ccc2c(c1OC)C(=O)c1ccccc1C2=O`, for which the Potency result was “inactive”.

Consider `COc1ccc2nc(Nc3nc(-c4cc5ccccc5oc4=O)cs3)sc2c1`, for which the Potency result was “inactive”.

With `CC(=O)N1CCCc2cc(S(=O)(=O)N3CCC(C(=O)NCc4ccc(F)cc4)CC3)ccc21`, the Potency entry was “inactive”.

Consider `O=C(N/N=C/c1ccc([N+](=O)[O-])cc1)C(=O)N1CCCC1`, for which the Potency result was “inactive”.

`Cc1ccc2nc(N3CCN(c4cccc(Cl)c4)CC3)c3nnnn3c2c1`: the Potency result was “inactive”.

As for `CCOc1ccc(-c2nc(N)ncc2-c2ccccc2OC)c(O)c1`, the Potency entry is “inactive”.

With `CCCOc1ccc(-c2cccc(NS(=O)(=O)c3ccccc3)c2)nn1`, the Potency entry is “inactive”.

For the molecule `O=[N+]([O-])c1ccc(N/N=C/c2ccccc2)cc1`, the Potency was 8.91 µM [quencher] (active).

`COc1ccc(NC(=O)Nc2ccc3nsnc3c2)cc1`: the Potency was 15.8 µM [quencher] (active).

For `COc1ccc(Br)cc1C1CC(=O)Nc2c1c(C)nn2-c1nc(C)cc(C)n1` (stereo not given), the Potency entry is “inactive”.

On to `O=C(COC(=O)c1c2c(nc3ccccc13)/C(=C\c1cccs1)CCC2)Nc1ccccc1Cl`, for which the Potency entry is “inactive”.

For the molecule `CCOc1cccc(NC(=O)CSc2ncc(-c3ccc(Cl)cc3)[nH]2)c1`, the Potency is 11.2 µM [quencher] (active).

Consider `COc1ccc(Nc2nc(Cl)nc(NCc3ccco3)n2)cc1`, for which the Potency entry was “inactive”.

`Clc1ccc(Nc2nc(-c3cccs3)cs2)nc1`: the Potency is 14.1 µM [quencher] (active).

Consider `COc1ccc(OC)c(NC(=O)CN2CCCN(Cc3cc(C)ccc3C)S2(=O)=O)c1`, for which the Potency result was “inactive”.

Turning to `CCOc1ccc(N(Cc2ccccc2)C(=O)c2nc(S(C)(=O)=O)ncc2Cl)cc1`, the Potency entry is “inactive”.

In the case of `Cc1ccc(-c2csc(NC(=O)c3cnccn3)n2)cc1C`, the Potency entry was “inactive”.

`CCc1ccc(NC(=O)c2cnc3c(-c4ccccc4)c(C)nn3c2C)cc1`: the Potency entry was “inactive”.

Consider `CCOc1ccc2nc(Nc3nc4ccc(NC(C)=O)cc4s3)sc2c1`, for which the Potency is 15.8 µM [quencher] (active).

With `Cc1cc(Nc2cccc(C(F)(F)F)c2)nc2ccc(NC(=O)c3ccc(=O)[nH]c3)cc12`, the Potency was 3.55 µM [quencher] (active).

Consider `Cc1cc2c(cc1C)C(c1cccc(OC(C)C)c1)CC(=O)N2` (stereo not given), for which the Potency entry was “inactive”.

With `CC[C@@H]1Cc2cc(O)ccc2C2=C1c1ccc(O)cc1C[C@H]2CC`, the Potency was 5.01 µM [quencher] (active) and 10 µM [quencher] (active).

For the molecule `COc1cccc(N2CCN(C(=O)CCCCCn3c(=O)[nH]c4ccccc4c3=O)CC2)c1`, the Potency result is “inactive”.

For `COc1ccc(S(=O)(=O)c2cn(C)c3cc(N4CCCCC4)c(F)cc3c2=O)cc1`, the Potency result is “inactive”.
